Common to all, as to details: concentration: 1 μM, replicates: in singlicate; n = 1
The subject of assay [1] is T1, ERK1.
T1 construct: gene MAPK3

For assay [2], the system named is T2, ERK2.
T2 construct: gene MAPK1

Assay [3] concerns T3, ERK3.
T3 construct: gene MAPK6

The subject of assay [4] is T4, ERK4.
T4 construct: gene MAPK4

Assay [5] concerns T5, ERK5.
T5 construct: gene MAPK7

For assay [6], the system named is T6, ERK8.
T6 construct: gene MAPK15

The test system of assay [7] is ERN1.
The subject of assay [8] is T7, FAK.
T7 construct: gene PTK2

In assay [9] the test system is FER.
In assay [10] the test system is FES.
Assay [11] deals with FGFR1.
Assay [12] relates to FGFR2.
The subject of assay [13] is FGFR3.
In assay [14] the test system is FGFR4.
Assay [15] deals with FGR.
In assay [16] the test system is FLT1.
For assay [17], the system named is FLT3-autoinhibited.
Assay [18] has as its system FLT3.
The subject of assay [19] is FLT4.
The test system of assay [20] is FRK.
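Note: KINOMEscan kinase panel screen.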

On to `COC(=O)Nc1nc2ccc(Oc3ccc(CC(=O)Nc4cc(C(F)(F)F)ccc4F)cc3)cc2[nH]1` [GW680903], for which the “%Inh” value in [1] is reported as 0%; in assay [2], 0%; in [3], 0%; in assay [4] it was 7%; in assay [5] it was 0%; in assay [6], 0%. For the same molecule, the “%Inh” value amounted to 0% in assay [7]; 0% in [8]; 0% in assay [9]; 0% in assay [10]; 0% in [11]; 6% in assay [12]. For the same molecule, the “%Inh” value in assay [13] is 8%; in [14], 4%; in assay [15], 10%; in assay [16], 93%; in assay [17], 20%; in assay [18], 99.3%. In addition, the “%Inh” value in assay [19] was 72%; in [20] it was 19%.

Take `CN(c1ccc(NC(=O)N2CCN(CCCN3CCOCC3)CC2)cc1)c1ccnc(Nc2ccc(CS(C)(=O)=O)cc2)n1.Cl` [GW830899]: the “%Inh” value worked out at 0% in assay [1]; 0% in assay [2]; 0% in assay [3]; 8% in assay [4]; 0% in [5]; 0% in [6]. Also, the “%Inh” value in [7] is listed as 0%; in assay [8] it was 34%; in [9] it was 10%; in [10], 0%; in assay [11], 0%; in [12], 9%. Also, the “%Inh” value in assay [13] is recorded as 8%; in assay [14], 5%; in [15], 35%; in [16], 73%; in assay [17] it was 75%; in assay [18] it was 92.7%. In addition, the “%Inh” value in assay [19] came to 38%; in [20], 32%.

With `Cc1ccc(Nc2ccnc(Nc3ccc(C)c(F)c3)n2)cc1O.Cl` [GW582868], the “%Inh” value in assay [1] is listed as 0%; in assay [2], 0%; in assay [3], 0%; in assay [4], 0%; in assay [5] it was 26%; in assay [6], 43%. Further, the “%Inh” value in assay [7] was 0%; in [8], 0%; in [9], 1%; in assay [10], 0%; in [11], 1%; in assay [12], 0%. In addition, the “%Inh” value is 12% in [13]; 5% in [14]; 85% in [15]; 46% in [16]; 0% in assay [17]; 59% in assay [18]. Further, the “%Inh” value was 72% in assay [19] and 92.9% in [20].

`Cc1ccc(C)c(NC(=O)Nc2ccc(C)c(-c3ccc(C(=O)Nc4ccncc4)cc3)c2)c1` [GSK1398473]: the “%Inh” value in assay [1] came out at 0%; in assay [2] it was 16%; in [3] it was 9%; in assay [4], 28%; in [5], 0%; in [6], 0%. Further, the “%Inh” value is on record as 0% in assay [7]; 0% in assay [8]; 13% in [9]; 0% in assay [10]; 0% in [11]; 0% in assay [12]. Moreover, the “%Inh” value in assay [13] came out at 10%; in assay [14], 3%; in assay [15], 16%; in assay [16] it was 48%; in [17] it was 0%; in [18], 91.8%. Besides, the figures for the “%Inh” value in assay [19] and in assay [20] were 39% and 50%, respectively.

Regarding `Cl.N#CCc1ccc(Nc2nccc(Nc3ccc(Oc4ccccc4)cc3)n2)cc1` [GW639905], the “%Inh” value in assay [1] came to 0%; in assay [2] it was 0%; in [3], 0%; in assay [4] it was 0%; in [5], 0%; in assay [6], 35%. For the same molecule, the “%Inh” value in [7] is recorded as 10%; in assay [8] it was 0%; in assay [9], 0%; in assay [10], 0%; in assay [11], 11%; in assay [12], 8%. For the same molecule, the “%Inh” value was determined as 13% in assay [13]; 0% in [14]; 90.2% in assay [15]; 43% in [16]; 23% in [17]; 94.5% in [18]. The “%Inh” value in [19] is listed as 12%; in assay [20], 39%.

Turning to `COc1cccc(NC(=O)NCCNc2ccnc(Nc3ccc(F)cc3)n2)c1` [GSK1379879], the “%Inh” value in assay [1] amounted to 0%; in assay [2] it was 0%; in assay [3], 4%; in assay [4], 25%; in assay [5], 0%; in assay [6], 0%. Besides, the “%Inh” value came out at 0% in assay [7]; 0% in assay [8]; 8% in [9]; 0% in [10]; 0% in [11]; 53% in assay [12]. In addition, the “%Inh” value in assay [13] was 2%; in assay [14], 9%; in assay [15] it was 22%; in assay [16], 15%; in [17] it was 0%; in [18], 0%. The “%Inh” value is reported as 0% in [19] and 11% in assay [20].

Turning to `COc1cccc(-c2nc(-c3ccccc3)[nH]c2-c2ccncc2)c1` [SB-610250], the “%Inh” value in assay [1] was 0%; in [2] it was 0%; in [3], 4%; in assay [4], 21%; in assay [5] it was 14%; in assay [6], 0%. The “%Inh” value in assay [7] is on record as 20%; in assay [8], 0%; in assay [9], 0%; in assay [10], 0%; in assay [11], 0%; in assay [12], 0%. The “%Inh” value worked out at 0% in [13]; 5% in assay [14]; 14% in [15]; 32% in assay [16]; 5% in assay [17]; 0% in assay [18]. Besides, the “%Inh” value in assay [19] is 7%; in assay [20], 28%.

With `Cc1cc(-c2c(-c3ccc(F)cc3)ncn2CCCN2CCOCC2)nc(N)n1` [SB-222517], the “%Inh” value amounted to 4% in assay [1]; 21% in assay [2]; 0% in assay [3]; 0% in [4]; 0% in [5]; 6% in assay [6]. For the same molecule, the “%Inh” value in [7] is 0%; in assay [8], 0%; in [9] it was 16%; in assay [10], 35%; in [11], 20%; in assay [12], 0%. In addition, the “%Inh” value in assay [13] is 0%; in [14] it was 0%; in assay [15], 9%; in [16], 0%; in assay [17], 0%; in assay [18], 27%. Moreover, the “%Inh” value in [19] and in [20] was 0% in each case.

`Fc1cc(Cl)ccc1Nc1ccnc2cc(-c3ccc(CN4CCOCC4)o3)ccc12` [GW560109]: the “%Inh” value came to 12% in assay [1]; 0% in assay [2]; 0% in [3]; 0% in assay [4]; 0% in assay [5]; 19% in [6]. Also, the “%Inh” value in [7] came to 16%; in assay [8], 0%; in assay [9] it was 6%; in assay [10], 0%; in assay [11], 40%; in [12], 33%. For the same molecule, the “%Inh” value was 26% in [13]; 30% in [14]; 91.2% in [15]; 86% in [16]; 6% in assay [17]; 53% in [18]. The “%Inh” value is recorded as 88% in [19] and 86% in assay [20].

For the molecule `Nc1ncc(-c2cn[nH]c2)c2scc(-c3ccc4c(c3)CCN4C(=O)Cc3ccccc3)c12` [GSK2593067], the “%Inh” value in assay [1] came out at 3%; in assay [2] it was 3%; in assay [3] it was 0%; in [4], 0%; in [5], 0%; in assay [6], 10%. In addition, the “%Inh” value in assay [7] was 0%; in assay [8], 0%; in assay [9], 29%; in assay [10], 0%; in assay [11] it was 37%; in assay [12] it was 31%. The “%Inh” value in [13] was determined as 19%; in assay [14] it was 0%; in assay [15], 80%; in assay [16], 83%; in [17], 13%; in assay [18] it was 98.4%. The results for the “%Inh” value in assay [19] and in assay [20] were 43% and 38%, respectively.

Source of the values: publication PMC5540273 (PLoS ONE, 2017).
